High-throughput results: PubChem BioAssay, National Center for Advancing Translational Sciences (NCATS)
PLK1 PBD block – qHTS for Inhibitors of PLK1-PDB (polo-like kinase 1 - polo-box domain): Primary Screen | Plk1 PBD binding of FITC phosphopeptide, fluorescence polarization | 2.8% of 360,000 active | Potency, µM, actives largely listed as inhibitors; note: series mostly up to about 57 µM; nearly all actives have a fitted effect of over 65% in size
Vif-APOBEC3F blk – qHTS for Inhibitors of Vif-A3F Interactions: qHTS | HeLa A3F-eYFP + Vif (tagged APOBEC3F with the HIV-1 protein that degrades it), YFP fluorescence increase | Potency, µM (doses to about 46.1 µM) | 0.2% of 390,000 active; note: nearly all actives have a fitted effect of over 65% in size
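Fluorescence increase (Ex 488/Em 500-530) after overnight compound treatment at 37 deg C flags inhibition of Vif-driven A3F-eYFP loss in stable HeLa A3F-eYFP/Vif cells seeded overnight beforehand.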
Vif-A3G inh – qHTS for Inhibitors of Vif-A3G Interactions: qHTS; DNA dC->dU-editing enzyme APOBEC-3G (Homo sapiens), Q9HC16; HeLa A3G-eYFP + Vif (tagged APOBEC3G with the HIV-1 protein that degrades it), YFP fluorescence, overnight; Potency, µM (titrated, usually from 46.1 µM), usual class: inhibitors; 0.076% of 410,000 active; note: nearly all actives have a fitted effect of over 60% in size
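Read-out is eYFP fluorescence (Ex 488/Em 500-530) from Vif-expressing HeLa A3G-eYFP cells; more signal means A3G escaped Vif-mediated degradation. Cells plated overnight, compound pinned in, incubated overnight at 37 deg C.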
VDR inh – Inhibitors of the vitamin D receptor (VDR): qHTS | Potency, µM, most hits filed as inhibitors | VDR-SRC2-3 peptide fluorescence polarization, 2 h | 0.93% of 400,000 active | AID 504847, 2011 | Vitamin D3 receptor (Homo sapiens), P11473
Target sequence (P11473 whole entry, looked up): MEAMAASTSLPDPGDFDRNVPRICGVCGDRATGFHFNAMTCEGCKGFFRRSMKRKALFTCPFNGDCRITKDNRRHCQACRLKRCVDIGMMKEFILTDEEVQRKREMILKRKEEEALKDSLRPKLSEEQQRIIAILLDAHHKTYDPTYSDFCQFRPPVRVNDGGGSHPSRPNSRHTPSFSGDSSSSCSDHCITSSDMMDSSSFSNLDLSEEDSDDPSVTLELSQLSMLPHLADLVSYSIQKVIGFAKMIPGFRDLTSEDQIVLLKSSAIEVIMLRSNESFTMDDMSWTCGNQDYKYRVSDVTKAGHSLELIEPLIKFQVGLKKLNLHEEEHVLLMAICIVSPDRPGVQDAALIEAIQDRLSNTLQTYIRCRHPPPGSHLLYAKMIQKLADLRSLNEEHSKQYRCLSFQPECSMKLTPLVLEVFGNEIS
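Two reagent solutions held at 4 deg C in the dark were dispensed, compounds pinned at 23 nl, and the mixture incubated 2 h at room temperature. Read-out: fluorescence polarization of VDR–SRC2-3 peptide binding.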
TSHR antag – Antagonists of the Thyroid Stimulating Hormone Receptor: HTS campaign; activity change, negative = inhibition, % at 11.5 µM; 0.2% of 330,000 active; TSHR-expressing cells, TSH-stimulated cAMP HTRF, 2 h; active compounds read low; Thyrotropin receptor (Homo sapiens), P16473; AID 504810, 2011;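 active = activity change below a set negative limit, meaning inhibition stronger than a set level, cut at about -70% in these data; inconclusive = activity change between two set negative limits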
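Competitive HTRF cAMP read-out (cryptate anti-cAMP antibody, cAMP-d2; 30 min, room temperature) in freshly harvested TSHR cells. Compounds added before TSH at EC80 (4nM final), followed by 2 hours' incubation at 37 deg C.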
Each line names hits and unclear results; the compound was inactive in the other large screens; ! = not confirmed by another sample. Rows were chosen to be rich in hits. Some 3.1% of all compounds tested hit in one or more screens of this group. Unless noted, calls come from the whole dose curve; as a rule, active = well fitted curve in the direction sought with a large enough effect; inconclusive = small, poorly fitted or top-dose-only effect, or another doubt; inactive = no such curve, though single readings can be large; an effect the other way counts as inactive or inconclusive.

CC(=O)Oc1ccc2nc(/C=C/c3ccccc3)oc(=O)c2c1	TSHR antag -78.3
Cc1cc(NC(=O)CSc2ccc(F)cc2)no1	none
CCCCn1cnc2c(=O)[nH]c(N)nc21	none (no result: PLK1 PBD block, Vif-APOBEC3F blk, TSHR antag)
O=S(=O)(c1ccc(S(=O)(=O)N2CCCC2)cc1)N1CCCCC1	none
Fc1cc(F)c(C2SCCN2C(=S)Nc2cccc(C(F)(F)F)c2)c(F)c1 (configuration not stated)	TSHR antag -72.1
O=C(C[n+]1ccncc1)c1cccc([N+](=O)[O-])c1	none (no result: PLK1 PBD block, Vif-APOBEC3F blk, VDR inh, TSHR antag)
COCCNc1nnc(SCC(=O)NC(=O)c2ccc(Cl)cc2)s1	none
O=C(O)C1NCCN(C(=O)c2ccc3c(ccc4ccccc43)c2)C1C(=O)O (configuration not stated)	none (no result: PLK1 PBD block, Vif-APOBEC3F blk, Vif-A3G inh, TSHR antag)
CCc1ccc(-c2nc3c(=O)n(C)c(=O)nc-3n(CC)n2)cc1	VDR inh inconclusive (no result: PLK1 PBD block, Vif-APOBEC3F blk, TSHR antag)
CC(C)OC(=O)c1cn(Cc2c(F)cccc2F)c2sc(-c3ccc(NC(=O)C(C)C)cc3)c(CN(C)Cc3ccccc3)c2c1=O	none (no result: PLK1 PBD block, Vif-APOBEC3F blk, Vif-A3G inh, TSHR antag)
Cc1cccc(NC(=O)c2cc(S(=O)(=O)NCc3ccc4c(c3)OCO4)ccc2F)c1C	none (no result: PLK1 PBD block, TSHR antag)
c1ccc(CCn2nnnc2CN2CCCc3ccccc32)cc1	PLK1 PBD block 13µM
O=C(O)CCC/C=C\C[C@@H]1[C@@H](/C=C/[C@H](O)C2Cc3ccccc3C2)[C@@H](F)C[C@@H]1O	none (no result: PLK1 PBD block, Vif-APOBEC3F blk, Vif-A3G inh)
CCc1nc2sc3c(=O)[nH]cnc3c2c2c1CSC(C)(C)C2	PLK1 PBD block 27µM
Cc1cc(C)cc(NC(=S)/C(=C(\[O-])c2ccc(Cl)cc2Cl)[n+]2ccccc2)c1	PLK1 PBD block 30µM
Cc1ccc(Nc2cc(C)c3c(O)cccc3n2)cc1C	none
CCc1ccccc1NC1=NCC(=O)N1Cc1ccc2c(c1)OCO2	PLK1 PBD block 30µM
O=C1C[C@H]2C=CCc3cccc(c32)CN1Cc1ccc(Br)cc1	none (no result: PLK1 PBD block, Vif-APOBEC3F blk, VDR inh, TSHR antag)
O=C(O)c1ccc2c(c1)C(=O)N(c1cccc(C(=O)/C=C/c3ccccc3)c1)C2=O	PLK1 PBD block 42µM, VDR inh inconclusive
Cc1cccc2cc3c(N)c(C(=O)N4CCc5ccccc54)sc3nc12	Vif-APOBEC3F blk 4.5µM, Vif-A3G inh inconclusive
CCc1cc(=O)oc2c(CNCc3ccccc3F)c(O)c(Cl)cc12	PLK1 PBD block 29.9µM
COc1ccc(NC(=O)Cn2cnc3sc(C)c(S(=O)(=O)N4CCOCC4)c3c2=O)cc1Cl	none
CCCCCCCCOc1ccc(C2OC34CCCCC3C(C#N)(C#N)C2(C#N)C(=N)O4)cc1 (configuration not stated)	PLK1 PBD block 24µM, Vif-APOBEC3F blk inconclusive
O=C(CSc1nncc(=O)[nH]1)Nc1cccc([N+](=O)[O-])c1	PLK1 PBD block 21µM, VDR inh inconclusive
O=C(c1ccco1)N1CCN(/C=C2\Nc3ccccc3C(=O)N2c2ccc(F)cc2)CC1	none (no result: PLK1 PBD block, Vif-APOBEC3F blk, Vif-A3G inh, TSHR antag)
Cc1nc2nc(SCC(=O)NCc3ccccc3)nn2c(C)c1Cc1ccccc1Cl	Vif-A3G inh inconclusive (no result: PLK1 PBD block, TSHR antag)
O=C(Cc1cccs1)NC1C(=O)N2C(C(=O)[O-])=C(C[n+]3ccccc3)CSC12 (configuration not stated)	VDR inh 25µM (no result: PLK1 PBD block, Vif-APOBEC3F blk, Vif-A3G inh, TSHR antag)
COc1cccc2c1C(=O)C=C(C)C2=O	Vif-APOBEC3F blk inconclusive, VDR inh 40µM
Cc1nc2sc(C(=O)Nc3ccccc3)c(N)c2c(C)c1[N+](=O)[O-]	PLK1 PBD block 27µM, Vif-APOBEC3F blk inconclusive
O=C(Nc1ccccc1C(=O)N1CCCCC1)NC1CCCCC1	PLK1 PBD block 21µM
CCN(CC)C(=O)CN1C(=O)/C(=C/c2ccccc2)SC1=S	PLK1 PBD block 27µM, VDR inh inconclusive
O=C(c1c(F)c(F)c(F)c(F)c1F)N1CCc2ccccc21	PLK1 PBD block 24µM, VDR inh inconclusive (no result: TSHR antag)
CNCc1ccccc1Sc1cc(O)ccc1O	PLK1 PBD block 5.3µM, VDR inh 35µM
COC(=O)CC1C(=O)NCCN1C(=O)CSc1nc2ccccc2s1 (configuration not stated)	PLK1 PBD block 13µM, VDR inh inconclusive
COCCC(=O)N1CCC(Oc2ccc(C(=O)N3CCCC(OC)C3)cc2)CC1 (configuration not stated)	PLK1 PBD block 26.7µM
Nc1ncnc2c1c(I)cn2C1OC(CO)C(O)C1O (configuration not stated)	none (no result: PLK1 PBD block, Vif-APOBEC3F blk, Vif-A3G inh, TSHR antag)
COCCn1c(C)cc(O)c(C(c2ccc(OC)cc2)N2CCCCC2)c1=O (configuration not stated)	none (no result: PLK1 PBD block, TSHR antag)
C=CCNC(=O)c1cnn2c1NC(=C)C=C2C	none (no result: PLK1 PBD block, Vif-APOBEC3F blk, VDR inh, TSHR antag)
CC(=O)c1cc2ccccc2c2ccccc12	none (no result: PLK1 PBD block, Vif-APOBEC3F blk, VDR inh, TSHR antag)
COC(=O)CSC1=C(C#N)C(=O)NC2(CCCCC2)S1	VDR inh inconclusive
CC(C)C[C@@H](CC(=O)N[C@@H](CCC(=O)O)CC(=O)O)NC(=O)[C@@H]1CCCC[C@H]1NC(=O)C[C@@H](NC(=O)C[C@H](CO)NC(=O)[C@@H]1CNCC[C@H]1N)C(C)C	none (no result: PLK1 PBD block, Vif-APOBEC3F blk, Vif-A3G inh, TSHR antag)
O=c1c2cc(F)ccc2sn1-c1ccccc1	PLK1 PBD block 1.1µM, VDR inh 20µM
COc1ccc(NC(=O)CSc2nnc(NC(=O)c3ccccc3C(=O)O)s2)cc1	PLK1 PBD block 17µM
O=C1C2C3C=CC(C3)C2C(=O)N1CCc1ccccc1 (configuration not stated)	none
CC(=O)n1c(=O)c2ccccc2c(=O)n1-c1ccccc1	PLK1 PBD block 13.4µM, VDR inh inconclusive
COc1ccc(/C=C2/SC(=S)N(CCC(=O)O)C2=O)cc1	none
CC(=O)c1ccc(-c2c(C3C4C=CCCC4(C)C(=O)N3Cc3ccccc3)ccc3ccccc23)cc1 (configuration not stated)	none (no result: PLK1 PBD block, Vif-APOBEC3F blk, TSHR antag)
CNCc1ccccc1Sc1cccc(O)c1	none
COc1ccc(CCN2C(=O)C3C4CC(C5C(C(=O)N/N=C\c6ccc(Cl)cc6)=NOC45)C3C2=O)cc1OC (configuration not stated)	none
CC(C)c1ccc(/C=N/n2c(COc3ccccc3)n[nH]c2=S)cc1	PLK1 PBD block 24µM
Nc1nc2cc(S(=O)(=O)NC3=NCCCCC3)ccc2s1	PLK1 PBD block 21.2µM, VDR inh inconclusive
O=C1CCCC(O)=C1Sc1ccccc1C(=O)O	PLK1 PBD block 21µM
Cc1cc(=O)oc2c(O)c(O)ccc12	PLK1 PBD block inconclusive, VDR inh 71µM! (no result: TSHR antag)
FC(F)(F)c1cc(N2CCOCC2)nc(-c2ccccc2)n1	PLK1 PBD block 27µM, VDR inh inconclusive
